Results published in PubChem BioAssay AID1628 (Sanford-Burnham Center for Chemical Genomics, 2009).
Screen size: about 190,000 compounds; about 930 (0.49%) were called active. This is one part of the list. Entries with a potency or affinity are not part of this list. Unmarked numbers belong to inactive results.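 Rule for the calls: active = z-score of insulin promoter reporter brightness in nuclei below -3 at 5 µM, with at least 500 cells counted; inconclusive = wells with under 500 cells, flagged as toxic or sparse; inactive = the rest.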

Assay: insulin promoter down-regulators in MIN6 cells, imaging, high-content screening, mouse beta cells (AID 1628)
Conditions: MIN6 insulin promoter GFP reporter, at 5 µM, stronger effect = lower value

Row | SMILES | z-score
1 | Oc1c(Cl)cc(Cl)cc1CN1CCN(Cc2ccccc2)CC1 | 2.17
2 | COc1ccc(CC(=O)N2CCN(C)CC2)cc1 | 3.53
3 | C=CCN1C(=O)/C(=C/c2ccc(N3CCOCC3)o2)C(=O)NC1=S | 3.53
4 | Cc1cc2c(C(F)(F)F)cc(=O)oc2c2c1NCCC2 | 5.21
5 | O=C1NC(=O)N(c2ccc3c(c2)OCO3)C(=O)/C1=C/c1cccs1 | 1.66
6 | CCCCc1ccc2[nH]cc(CCN)c2c1 | 3.13
7 | CCCCCCn1c(O)c(C=Nc2ccccc2N2CCOCC2)c(=O)[nH]c1=S | 3.25
8 | CCCCCCn1c(O)c(C=NC2CCCCC2N)c(=O)[nH]c1=O (stereo not given) | -0.8
9 | Cc1ccc(Cn2nnnc2CN2CCC(n3nnc4cc(C(F)(F)F)ccc43)CC2)cc1 | -3.36 (active)
10 | Nc1cc2nc3ccccc3nc2cc1N | 3.68
11 | CNCCc1c[nH]c2ccccc12 | -0.16
12 | c1ccc2c(NC3=NCCS3)cccc2c1 | -5.01 (active)
13 | CC(=O)OC(C)(C)/C=C/C(=O)[C@](C)(O)[C@H]1[C@H](O)C[C@@]2(C)[C@@H]3CC=C4[C@H](C[C@H](O)C(=O)C4(C)C)[C@]3(C)C(=O)C[C@]12C | -4.32 (active)
14 | CN1CCN(c2nc(Cl)ncc2F)CC1 | 4.91
15 | N#Cc1ccccc1Cn1cc(C(=O)c2ccco2)c2ccccc21 | -6.56 (active)
16 | O=c1[nH]c(=O)n(-c2ccc(F)cc2)c(O)c1C=Nc1ccccc1N1CCCC1 | 4.37
17 | CN1CC=C2C(C#N)=C(N)C(C#N)(C#N)C(c3ccncc3)C2C1 (stereo not given) | 8.74
18 | Cc1cc(C=C2C(=O)NC(=O)NC2=O)c(C)n1-c1ccncc1 | 2.32
19 | CCc1ccccc1N1C(=O)/C(=C/c2ccc(N3CCN(C)CC3)o2)C(=O)NC1=S | 3.37
20 | CC(C)(C)c1nc(NCc2ccc3c(c2)OCO3)c2nnn(Cc3ccccc3Cl)c2n1 | 2.04
21 | CCC(=NCCc1c[nH]c2ccccc12)c1c(O)n(C)c(=O)n(C)c1=O | -5.98 (active)
22 | CC(Cc1ccccc1)NC(=O)CN1CCCC1=O (stereo not given) | -3.46 (active)
23 | CCCCCCn1c(=O)c(C(=O)Nc2ccncc2)c(O)c2ccccc21 | -5.74 (active)
24 | CCCCCn1c(=O)c(C(=O)Nc2cnccn2)c(O)c2ccccc21 | -5.71 (active)
25 | CCCCCn1c(=O)c(C(=O)Nc2nc3ccccc3[nH]2)c(O)c2ccccc21 | -3.26 (active)
